We go through 62 compounds from PubChem BioAssay AID686970 (National Center for Advancing Translational Sciences (NCATS), 2013).

Structures are written as SMILES. Out of some 360,000 compounds screened, about 6,000 (1.7%) were called active. Not shown: some 8% with an inconclusive outcome. Calls come from the whole dose curve; as a rule, active = well fitted cell-killing curve with a large enough effect; inconclusive = small, poorly fitted or top-dose-only effect, or effect the other way; inactive = flat fitted curve, though single readings scatter. The entries come from a sample that favours actives as a whole. A call without a number means that no potency is given here.
Potency is the fitted concentration of half-maximal effect.

This test is described as follows: qHTS for induction of synthetic lethality in tumor cells producing 2HG: qHTS for the HT-1080-NT fibrosarcoma cell line.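 Note: NT is the 2HG producing partner of a matched IDH1 knockdown line; nearly all actives have a fitted effect of over 55% in size.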 To be noted: HT-1080-NT fibrosarcoma viability, CellTiter-Glo ATP luminescence, 48 h; series mostly up to 46.1 µM. Put shortly:
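Luminescent CellTiter-Glo readout after 48 hours of compound exposure at 37 degrees C defined viability of HT-1080-NT cells. Activity was normalized to DMSO wells and cell-free media wells; concentration-response curves were fitted and assigned curve classes.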
(Quantitative high-throughput screening tests each substance at several concentrations.)
Regarding `CC(C)(O)C(=O)NN(C(=O)c1ccccc1)c1cccc(Br)c1`, the Potency entry was “inactive”.

For `Cc1cccc(NC(=O)CSc2nc3[nH]ncc3c(=O)[nH]2)c1`, the Potency entry is “inactive”. `O=C(OCc1ccccc1)N1CCC2CC1c1cc(N3CCN(S(=O)(=O)c4cc(Cl)cc(Cl)c4)CC3)ccc12` (configuration not stated): the Potency entry is “inactive”.

On to `NC(=O)CSc1nnc(NC(=O)c2ccc(Br)o2)s1`, for which the Potency entry is “inactive”.

Regarding `CCCCn1nnnc1C(c1ccccc1)N1CCN(c2ccccc2OC)CC1` (configuration not stated), the Potency entry was “inactive”. Under `CNc1cnc(-c2cc(OC)c(OC)c(OC)c2)cn1` stands “inactive”; under `N#Cc1cccc(NC(=O)COC(=O)c2ccccc2C(=O)c2ccc(Cl)c([N+](=O)[O-])c2)c1`, 7.31 µM (active). `CN(C)c1cccc(NC(=O)c2ccc(-c3ccc(F)c(F)c3)c3ccoc23)c1`: the Potency result was “inactive”.

As for `O=C(Cc1ccccc1)Nc1ccc(NC(=O)c2cccnc2)cc1`, the Potency entry was “inactive”. For the compound `Cc1ccc(-c2nc3ccccn3c2Nc2ccc(F)cc2)o1`, the Potency entry was “inactive”. For the compound `CCc1nnc(NC(=O)c2ccc(S(=O)(=O)NC3CCCCC3)cc2)s1`, the Potency was 6.31 µM (active).

On to `COC(=O)[C@@]12C[C@@H](CC(=O)N3CCCCC3)C(=O)N(Cc3ccc4c(c3)OCO4)C1=CCC(C)(C)C2`, for which the Potency result is “inactive”. `CCc1ccc(C2C(C#N)=C(N)Oc3n[nH]c(CC(=O)OC)c32)cc1` (configuration not stated): the Potency entry is “inactive”.

Take `C/C(=N\Nc1ccc(Cl)nn1)c1ccccc1O`: the Potency was 0.731 µM (active). With `COc1cc(C(=O)N2CCOC23CCN(Cc2ccccc2)CC3)cc(OC)c1OC` the entry was “inactive”; with `CC1(C)OC(=O)C2=C(CC(c3ccccc3)OC2CCc2ccccc2)O1` (configuration not stated), “inactive”. As to `CCC(=O)N1CCCC1(C)C(=O)Nc1ccc2c(c1)CCN2C(C)=O` (configuration not stated), the Potency entry is “inactive”. Take `C#CCOCCOCCOCCNc1nc(N2CCN(C(=O)[C@H](C(C)C)n3cc(CCO)nn3)CC2)nc(N2CCN(C(=O)[C@H]([C@@H](C)CC)n3cc(CCCN=C(N)N)nn3)CC2)n1`: the Potency entry is “inactive”. On to `O=C(NCCc1ccccc1)C1CCN(S(=O)(=O)c2ccc(Br)s2)CC1`, for which the Potency result is “inactive”. With `COc1cccc(CNc2nc(C(F)(F)F)nc3ccccc23)c1` the figure was 23.1 µM (active); with `O=C(c1cccs1)N1C[C@H](n2cc(C3CC3)nn2)[C@@H](O)C[C@@H]1c1ccccc1`, “inactive”; with `Cc1nc(/N=C(\N)NC(=O)NC2CCCCC2)nc2ccccc12`, 23.1 µM (active). Consider `COC(=O)c1ccc2nc(-c3cccc(Br)c3)c(Cc3ccc(OC)cc3C)n2c1`, for which the Potency entry was “inactive”.

With `COc1ccc(Cn2c(=O)[nH]c3cc(C(=O)N4CCN(C(=O)c5ccco5)CC4)ccc3c2=O)cc1`, the Potency entry is “inactive”. With `CCCCCCCCn1c2c(c(=N)c3c1CCC3)CCCC2` the figure was 16.4 µM (active); with `Cc1cccc(C(=O)Nc2ccc(C(=O)N/N=C/c3cccc(C)n3)cc2)c1`, “inactive”. As for `CCN1C(=O)[C@@H]2[C@@H]3CN(S(=O)(=O)c4ccccc4C)[C@@H](c4ccc(Cl)cc4)[C@@H]3C(=O)C[C@@H]2C1=O`, the Potency entry was “inactive”.

Take `C=C1C(=O)OC2C1CCC(C)=CCCC1(C)OC21` (configuration not stated): the Potency was 16.4 µM (active). Consider `CC(C)c1nccn1S(=O)(=O)c1cc([N+](=O)[O-])ccc1Cl`, for which the Potency entry was “inactive”. With `CCOC(=O)c1cc(-c2sc(NC(=O)c3ccccc3)nc2C)n(CCO)n1`, the Potency entry is “inactive”. Take `CCOC(=O)C1CCCN(C(=O)c2cc(-c3cccs3)oc2C)CC1` (configuration not stated): the Potency result was “inactive”.

`COc1ccc(C(=O)NC2CC(C)(C)NC(C)(C)C2)cc1OC`: the Potency result was “inactive”. As for `COC(=O)[C@]12CCCCC=C1N(Cc1ccccc1)C(=O)[C@H](CC(=O)NCc1ccc(C)o1)C2`, the Potency entry was “inactive”. With `CCC(C(=O)OCC(=O)Nc1ccc(C(=O)Nc2ccc(OC)cc2)cc1)c1ccccc1` (configuration not stated) the figure was 18.4 µM (active); with `CCCCN(CCCC)CC(O)Cn1c2ccccc2c(=O)c2ccccc21` (configuration not stated), “inactive”. Regarding `CCCCOc1ccc(NC(=O)CSCC(=O)OCC)cc1`, the Potency result is “inactive”. In the case of `COc1cccc(CNC(=O)CN2C(=O)NC(Cc3ccccc3)(c3ccccc3)C2=O)c1` (configuration not stated), the Potency result is “inactive”. `C[C@H]1CN([C@@H](C)CO)C(=O)CCCn2cc(nn2)CO[C@@H]1CN(C)S(=O)(=O)c1cccs1`: the Potency entry was “inactive”. As for `CCOC(=O)c1ccccc1OC(=O)Oc1ccccc1C(=O)OCC`, the Potency result is “inactive”. In the case of `Cc1cc(C)cc(OCC(=O)NCc2cc(C)nc3ccccc23)c1`, the Potency entry was “inactive”. As for `COc1ccc(C2Nc3ccc(NC(=O)COC(C)=O)cc3C(=O)N2Cc2ccccc2)cc1COc1ccc(NC(C)=O)cc1` (configuration not stated), the Potency result was “inactive”.

Regarding `CN1OC[C@@H]2CN(C(=O)c3ccc(-c4ccccc4)cc3)[C@H](c3ccc(-c4cccc(F)c4)cc3)C[C@@H]21`, the Potency entry is “inactive”. As to `CN(C)C(=O)COC(=O)c1cccc(S(=O)(=O)N2CC3(C)CC2CC(C)(C)C3)c1` (configuration not stated), the Potency result was “inactive”. For the compound `O=C(Nc1ccc(S(=O)(=O)Nc2ccccn2)cc1)c1ccccc1`, the Potency result was “inactive”. Under `CCOc1cc(/C=N/Nc2cc(C)nc3ccc(C)cc23)ccc1O` stands “inactive”; under `COc1ccc(NC(=O)CSc2nnnn2-c2cccc(OC)c2)cc1`, “inactive”; under `Cc1cc(=O)c2ccc(NC(=O)c3ccccc3)cc2[nH]1`, “inactive”. Under `Cc1cccc(-n2ncc(Cl)c(Cl)c2=O)c1` stands 5.8 µM (active); under `CC1=C(C(=O)N2CCOCC2)CC(CC(=O)NCCCN(C)C)C(=O)N1Cc1ccc(C(C)(C)C)cc1` (configuration not stated), “inactive”; under `COc1ccc(S(=O)(=O)NCCCc2ccccc2)cc1`, “inactive”. For the compound `NC1=CC(=O)C(=O)c2cccnc21`, the Potency is 25.9 µM (active). On to `O=C(NCC1CCN(Cc2ccccc2Cl)CC1)Nc1cccc(Cl)c1`, for which the Potency result is “inactive”. Under `O=S1(=O)CC(N2CCN(Cc3ccccc3F)CC2)CN1Cc1cn(Cc2ccccc2)nn1` (configuration not stated) stands “inactive”.

`COc1ccc(C2OC(CCc3ccccc3)Cc3[nH]c(=S)[nH]c(=O)c32)cc1` (configuration not stated): the Potency entry was “inactive”. In the case of `O=C(CCl)N(Cc1cccc([N+](=O)[O-])c1)c1cccc(Cl)c1`, the Potency was 6.51 µM (active).

Regarding `COc1ccc(C(C)(C)C)cc1NC(=O)CN(C)C1=NS(=O)(=O)c2ccccc21`, the Potency result was “inactive”.

With `O=Nc1c(O)cc(O)c2ccccc12`, the Potency entry is “inactive”. As for `CC1(Oc2cccc(F)c2)CCN(Cc2ccccc2OC(F)F)C1` (configuration not stated), the Potency entry is “inactive”. Consider `CCc1ccc(CNC(=O)C2CCN(c3nnc(C)c4c(C)n(-c5ccc(C)cc5)nc34)CC2)cc1`, for which the Potency was 13 µM (active). In the case of `COc1cccc(CNc2nc(NCc3cccs3)nc3ccsc23)c1`, the Potency was 18.4 µM (active). Under `Cc1cccc(CNC(=O)c2sc(=O)n(Cc3ccccc3C)c2C)c1` stands “inactive”. On to `CC(=O)c1cccc(-c2cnc3c(NC=O)cc(-c4cccc(C(=O)N(C)C)c4)cn23)c1`, for which the Potency result is “inactive”.
